Measured values taken from PubChem BioAssay AID504895 (National Center for Advancing Translational Sciences (NCATS), 2011).
Inconclusive results are not listed. Active and inactive are the calls of the source. Calls come from the whole dose curve; as a rule, active = well fitted curve in the direction sought with a large enough effect; inconclusive = small, poorly fitted or top-dose-only effect, or another doubt; inactive = no such curve, though single readings can be large or run the other way.

biological target: Protein phosphatase EYA2 (Homo sapiens) (UniProt O00167); test: Inhibitors of Eya2ED: Hit Confirmation in Primary Screen; settings: Recombinant Eya2ED, OMFP fluorescence phosphatase assay; series mostly up to 76.9 µM; activity change, negative = inhibition: at the top concentration
Sequence (O00167 whole entry, looked up): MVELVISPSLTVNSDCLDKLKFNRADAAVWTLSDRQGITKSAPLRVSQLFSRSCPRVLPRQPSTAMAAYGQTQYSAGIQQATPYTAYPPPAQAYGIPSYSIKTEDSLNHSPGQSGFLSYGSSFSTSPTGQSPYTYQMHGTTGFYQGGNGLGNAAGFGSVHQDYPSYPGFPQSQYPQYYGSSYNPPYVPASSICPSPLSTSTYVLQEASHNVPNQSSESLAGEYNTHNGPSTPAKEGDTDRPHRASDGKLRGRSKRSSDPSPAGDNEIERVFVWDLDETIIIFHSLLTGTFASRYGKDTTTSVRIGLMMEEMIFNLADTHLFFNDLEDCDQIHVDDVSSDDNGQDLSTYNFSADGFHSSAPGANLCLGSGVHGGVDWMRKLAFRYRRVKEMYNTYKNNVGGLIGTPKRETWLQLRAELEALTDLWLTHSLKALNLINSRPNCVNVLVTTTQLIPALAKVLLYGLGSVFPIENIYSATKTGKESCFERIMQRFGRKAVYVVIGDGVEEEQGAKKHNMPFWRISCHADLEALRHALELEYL
Procedure, shortened: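 Hits were retested as 12-point titrations. Compound sat 10 min at ambient with Eya2 (0.2 uM in dispense) in HEPES pH 7.5 buffer with NaCl, MgCl2, BSA and DTT, then OMFP substrate (50 uM in dispense) was added. Dephosphorylation was read by fluorescence at 485/525 nm after a further 10 min.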

Activity change, negative = inhibition, inactive:
CCCC(=O)Nc1cccc(NC(=O)c2ccc3c(c2)OCCO3)c1 -35%
CCOC(=O)c1[nH]c(C)c(C(=O)OCC(=O)Nc2sc3c(c2C#N)CCCCC3)c1C -4.09%
COc1ccc(CCNC(=O)CCSc2nc(-c3ccco3)cc(C(F)(F)F)n2)cc1OC -7.04%
Cc1cc(C)n(C(=O)COc2ccccc2[N+](=O)[O-])n1 -7.27%
S=C1NC[C@H](CC2CCCCC2)N1CC1CCCCC1 -25.8%
Cn1c(N)c(C(=O)CSc2nnc(C3CC3)n2-c2ccccc2)c(=O)[nH]c1=O -7.48%
O=S(=O)(Cc1ccccc1Cl)N1CCN(Cc2ccc3c(c2)OCO3)CC1 -4.31%
O=C(CCc1nc2ccccc2s1)NCc1ccccc1F 7.84%
CC(C1CC1)N(C(=O)c1ccccc1O)c1ccccc1 (stereo not drawn) -16.4%
CC(=O)c1c(C)[nH]c(C(=O)COC(=O)COc2ccccc2)c1C 16%
Cc1nnc(SC(C)C(=O)Nc2ccc3ccccc3c2)[nH]c1=O (stereo not drawn) 2.55%
N#Cc1ccccc1NC(=O)CSC1=Nc2ccccc2C2CC=NN12 (stereo not drawn) -26.1%
CN(CCCC(=O)N1CCN(c2ncccn2)CC1)S(=O)(=O)c1ccc(F)cc1 -1.76%
